# Records with an inconclusive call do not appear. Calls of active or inactive are those of the source. The rule behind the calls is not given here.
# Experiment: HepG2 cell cytotoxicity, cytotoxicity control, set 5 (AID 588441)
# Settings: series mostly up to 50 µM
row,Structure (SMILES),outcome
1,COC(=O)CSc1ncnc2c1cnn2-c1ccc(C)cc1C,inactive
2,COc1ccc(N2CCN(C(=O)c3ccc(CNc4c(N5CCOCC5)c(=O)c4=O)cc3)CC2)cc1,inactive
3,O=C(NCCc1ccc(Cl)cc1)c1ccc(CNc2c(N3CCOCC3)c(=O)c2=O)cc1,inactive
4,CCC(C)NC(=O)CSc1nc2ccccc2c(=O)[nH]1 (stereo not drawn),inactive
5,CC(C)OC(=O)CSc1ncnc2c1cnn2-c1ccccc1,inactive
6,CCOC(=O)CSc1ncnc2c1cnn2-c1ccccc1,inactive
7,CC1CC(C)CN(C(=O)C2CCC(CNc3c(N4CCCCC4)c(=O)c3=O)CC2)C1 (stereo not drawn),inactive
8,CCOC(=O)CSc1ncnc2c1cnn2-c1ccc(C)cc1C,inactive

# Source: PubChem BioAssay AID588441 (Southern Research Specialized Biocontainment Screening …, 2011)
